Compounds with a hit are over-represented: about 9% of the library has one in this group of screens.
ALDH1A1 inh = blocks purified human ALDH1A1 activity; P00352; Purified ALDH1A1, NADH fluorescence, propionaldehyde substrate; Potency, µM (doses to about 75.3 µM), inactives show at the highest dose activity, negative = inhibition, actives largely listed as inhibitors; 220,000 tested, 7.3% active; AID 1030;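 also: plate controls were no enzyme wells and a reference inhibitor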
KinaseGlo FLuc = Kinase-Glo luciferase inhibition (counter-screen) | Kinase-Glo luciferase, ATP luminescence, 8 min | Potency, µM (series often up to 38.3 µM), without a hit: at the top dose activity change, negative = inhibition, actives largely listed as inhibitors | 200,000 tested, 0.28% active | Q27757; active = well fitted curve in the direction sought with a large enough effect; inconclusive = small, poorly fitted or top-dose-only effect, or another doubt; inactive = no such curve, though single readings can be large; an effect the other way counts as inactive or inconclusive; also: nearly all actives have a fitted effect of over 60% in size
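Light output from Kinase-Glo luciferase with luciferin and 10 uM ATP in 50 mM imidazole pH 7.2, KCl, MgCl2, Tween 20, BSA; compound pin-delivered, 8-min ambient incubation, then luminescence read.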
HPGD inh = inhibitors of human 15-hydroxyprostaglandin dehydrogenase (HPGD) | AID 894 | purified HPGD, NADH fluorescence kinetic, PGE2 substrate | 150,000 tested, 4.3% active | Potency, µM, inactives show top-dose activity change, negative = inhibition, usual class: inhibitors | P15428
Target sequence (P15428 whole entry, looked up): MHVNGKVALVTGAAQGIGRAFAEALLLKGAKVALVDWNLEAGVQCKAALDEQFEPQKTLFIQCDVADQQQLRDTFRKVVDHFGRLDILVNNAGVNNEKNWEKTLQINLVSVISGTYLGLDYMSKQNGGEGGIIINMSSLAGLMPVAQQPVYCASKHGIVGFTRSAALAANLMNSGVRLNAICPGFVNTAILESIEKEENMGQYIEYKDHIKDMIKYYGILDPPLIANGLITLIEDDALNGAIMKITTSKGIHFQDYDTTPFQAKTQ
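NADH formation kinetics: reaction with 30 uM PGE2 and 1 mM NAD+ (final), 20 nM enzyme, Tris-HCl pH 8 with Tween 20, after 15 min compound preincubation at room temperature. Fluorescence change, last versus first of five reads.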
Lamin A splicing = changes lamin A minigene splicing in HeLa cells | 200,000 tested, 0.01% active | HeLa LMNA splicing GFP/RFP minigene ratio, 48 h | AID 1487 | Potency, µM (titrated, usually from 46.1 µM), inactives show at the highest dose ratio change, negative = inhibition, usual class: inhibitors; active = well fitted inhibition curve with a large enough effect in the signal ratio, with a control signal flat, not every such curve was filed as active; inconclusive = small, poorly fitted or top-dose-only effect, or effect the other way, or a change in a side signal; the % refers to the signal ratio
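S3 HeLa stable clones carrying a lamin A-EGFP splicing minigene plus DsRed2 were seeded at 600 cells/well in Opti-MEM with 2% FBS, pin-dosed and incubated 48 h at 37°C. Acumen cytometry (488 nm) gave the GFP/RFP total-intensity ratio.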
IMPase Li cell = IMPase inhibition in cells with lithium potentiation. CHO-M1 cells, IP1 TR-FRET (IP-One), carbachol + lithium. Potency, µM (doses to about 59.4 µM), for inactives: top-dose activity, negative = IMPase inhibition, hits mostly inhibitors. 210,000 tested, 0.35% active; active = well fitted curve in the direction sought with a large enough effect; inconclusive = small, poorly fitted or top-dose-only effect, or another doubt; inactive = no such curve, though single readings can be large; an effect the other way counts as inactive or inconclusive;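 also: IP1 builds up when IMPase is blocked and the TR-FRET signal falls; plate controls were basal vehicle for no effect and high inhibitor control for full effect; nearly all actives have a fitted effect of over 50% in size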
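Readout is a homogeneous TR-FRET IP1 immunoassay (Ex 320, Em 665 and 620), where raised cytosolic IP1 lowers signal. Cells were CHO-M1 treated 30 min at 37C with test compounds plus a little lithium; AC50 values came from Hill-equation fitting.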
The depositor's hits bear a star; ? = inconclusive; . = no result shown; [ ] = dose if it differs, or a comment. Unless noted, calls follow the shape of the dose curve; as a rule, active = well fitted inhibition curve with a large enough effect (not every such curve was filed as active); inconclusive = small, poorly fitted or top-dose-only effect, or another doubt; inactive = no such curve, though single readings can be large or run the other way. Unless noted, % is scaled to controls: 0 for no effect and ±100 for the full control effect; potency is read from the fitted curve at half-maximal effect.

SMILES	ALDH1A1 inh	KinaseGlo FLuc	HPGD inh	Lamin A splicing	IMPase Li cell
Cc1ccc(O)c(C(=O)c2cnn(C(=O)COc3ccc(Cl)cc3)c2)c1	1.78µM*	0.7%	-29.4%	3.1%	-3.9%
CCn1c(SCC(=O)N/N=C/C=C/c2ccco2)nnc1-c1ccccc1	17.8µM*	0.6%	-10.0%	?	10.9%
COc1ccc(N2C(=O)CCC2=O)c(OC)c1	10.8%	-0.6%	.	?	-7.9%
CCCN[C@@H](C)C(=O)Nc1ccccc1C	3.3%[20.9 µM]	-3.0%[17.1 µM]	-9.3%	?	0.4%
CC(=O)c1sc(NC(=O)c2ccco2)nc1-c1ccccc1	1.8%	4.9%	11.2µM*	-7.6%	-9.9%[38.3 µM]
O=S(=O)(c1ccccc1)c1ncc(C(F)(F)F)cc1Cl	10µM*	6.4%	.	?	-7.2%
Cc1ccc(/C=N/c2sc3c(c2C#N)CCC3)o1	10µM*	11.2µM*	15.8µM*	6.0%	-3.3%[38.3 µM]
O=C(COc1ccccc1)NNC(=S)NC(=O)c1ccc(Cl)cc1Cl	7.94µM*	0.9%	35.5µM*	?	-7.3%
Cc1cc(S(=O)(=O)N2CCCC2)ccc1OCC(=O)NCc1ccco1	10µM*	3.3%	?	8.4%	28.4%[38.3 µM]
O=C(CSc1ccccn1)N/N=C/c1ccccc1[N+](=O)[O-]	?	5.2%	-8.1%	-7.3%	4.1%
Cc1cc(NC(=O)CSc2nc3cc(Cl)ccc3s2)no1	4.6%	-2.1%	-11.3%	1.2%	-8.9%[38.3 µM]
Cc1ccc(C(=O)O)cc1-c1ccc(C=C2C(=O)c3ccccc3C2=O)o1	5.01µM*	-2.0%	.	.	-2.5%
COc1ccccc1NCC(=O)NNC(C)C(=O)Nc1cccc(Cl)c1 (stereo not given)	2.8%	3.5%	.	?	6.0%
Cc1cc2[nH]cnc2c([N+](=O)[O-])c1C	10.1%	-2.5%	.	1.9%[46 µM]	-0.8%
CCOC(=O)C1=C(c2ccccc2)NC(=S)NC1c1cccc([N+](=O)[O-])c1 (stereo not given)	0.891µM*	.	.	-11.3%	.
COC(=O)[C@H](COC(C)(C)C)NC(=O)O[C@H]1C(=O)c2cc(OC)ccc2O[C@@H]1c1ccc(OC)c(Br)c1	-12.2%	3.1%	-11.8%	.	10.9%
CCN(CC)C(=O)c1nn(-c2ccccc2)c2c1C1CCC2(C)C1(C)C (stereo not given)	3.7%	-2.4%	.	?	14.1%
Cc1cc(C)c(S(C)(=O)=O)c(Oc2ccccc2C)n1	10.0%	1.8%	28.2µM*	5.3%	8.3%[38.3 µM]
O=C(OCC(F)(F)F)[C@H](O)[C@@H](O)C(=O)OCC(F)(F)F	-0.2%	2.7%	-5.3%	.	-9.6%
CCOc1cccc2cc(C(=O)N3CCN(C/C=C/c4ccccc4)CC3)c(=O)oc12	14.1µM*	2.1%	-21.3%	-12.3%	2.5%
CCOC(=O)/C(=C/C1=CC(=C/N(C)C)/C(=O)O1)C(C)=O	-5.6%	.	.	.	.
